Assay outcomes (PubChem BioAssay)
Dicer inh: blocks human Dicer maturation of pre-miR-21; AID 1347074; 47,000 compounds, 6% hits; z-score at 25 µM; Q9UPY3; cat-ELCCA pre-miR-21 Dicer processing, chemiluminescence; hits give high values; in the data active = z-score above about 3, passing the limit was not always enough;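 also: plate controls were vehicle for no effect and no enzyme for full effect; higher signal means more uncleaved substrate so more Dicer inhibition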
Starred values were filed as active, the others as inactive. The full list was thinned out, with hits kept by preference.

SMILES	Dicer inh
O=C(NC(=S)NCc1ccncc1)c1ccccc1	3.36*
O=C(CSC(=S)NNc1ccccc1)c1cccc([N+](=O)[O-])c1	-1.15
O=C(N1CCCC1)C1(c2ccccc2)CCOCC1	3.03*
CCc1ccc(CN(C)CCc2ccccn2)cc1	1.88
O=C(/C=C/Sc1c(Cl)cccc1Cl)c1ccc(Br)cc1	-0.12
Cc1onc(-c2c(Cl)cccc2Cl)c1NC(=O)N(C)c1c2c(nn1C)CCCC2	-0.51
O=c1c2cc(-c3ccccc3)sc2ncn1Cc1ccc(F)cc1	0.66
Cc1onc(-c2c(Cl)cccc2Cl)c1NC(=O)NNC(=S)NC(C)(C)C	-0.71
CC(C)(C)OC(=O)N[C@@H](Cc1ccccc1)C(=O)OCc1ccc(CC(=O)O)cc1	0.83
CCCCSc1nnc2c(n1)OC(CC)=Nc1ccccc1-2	-0.65
CN(C)c1ccc(C2N=C(c3ccc(Cl)cc3)NN2)cc1 (configuration not stated)	-0.5
Cc1ccc(S(=O)(=O)NNc2ncnc3c2cnn3C)cc1	0.55
CCOC(=O)CCc1c(C(=O)OCC)[nH]c2ccccc12	0.64
C/C(=N\OC(=O)c1ccc(Cl)cc1)c1ccn(S(=O)(=O)c2ccc(Cl)cc2)c1	11.4*
CCCCCCC#Cc1cncc(C(=O)O)c1	-0.04
Cc1csc2sc(C(=O)CC(=O)C(F)(F)F)c(C)c12	-0.28
NC(/C=C/c1cc(C(F)(F)F)cc(C(F)(F)F)c1)=N\O	-0.33
Clc1ccccc1-c1noc(-c2cccs2)n1	-0.76
Cc1c(C(=O)Nc2ccc(Cl)cc2)cc(-c2ccccc2)n1-c1ccccc1	-0.69
CCc1ccc2oc(-c3ccco3)c(O)c(=O)c2c1	0.1
O=C(Nc1ccc(OC(F)(F)F)cc1)Nc1ccc(C2=NCCO2)cc1	8.58
O=C1OC(c2ccccc2)=N/C1=C\c1ccc(/C=C2\N=C(c3ccccc3)OC2=O)cc1	-0.88
CC(C)C(NC(=O)OCC1c2ccccc2-c2ccccc21)C(=O)O (configuration not stated)	-1.29
c1ccc(C2Oc3ccccc3C3CC(c4cccs4)=NN32)nc1 (configuration not stated)	1.46
CCOC(=O)/C(=N\Nc1cccc(C(F)(F)F)c1)c1csc(N)n1	1.36
SMILES	Dicer inh
CSc1sc(C#N)c2c1/C(=N/OC(C)=O)CCC2	-1.02
CC12N=NCC1C(=O)N(c1ccc(Cl)cc1)C2=O (configuration not stated)	3.05*
Cc1ccc(O)c(C2=Nc3ccccc3N=C(c3ccco3)C2)c1	3.99*
CC(C)(C)NS(=O)(=O)c1cccc2cccnc12	-0.27
Cn1c(=O)c2c3nc4ccc([N+](=O)[O-])cc4cc3c(=O)n(-c3ccccc3)c2n(C)c1=O	0.59
O=C(O)c1nnn(Cc2ccccc2)c1C(=O)O	-1.4
O=C1C(=O)N2C(=C1C(=O)N1CCOCC1)c1ccccc1CC21CCCC1	-1.08
CC(C)(C)c1ccc(S(=O)(=O)N(C(=O)c2ccncc2)c2ccc3oc(=O)sc3c2)cc1	6.71*
CCOc1ccc(C2Nc3ccccc3-c3cc(C)nn32)cc1 (configuration not stated)	3.24*
Cn1c2c(c(=O)n(C)c1=O)C(c1ccc(OCc3ccccc3)cc1)C1=C(N2)c2ccccc2C1=O (configuration not stated)	1.94
Cn1c(=O)c2c(-c3ccccc3)n(CCCO)cc2n(C)c1=O	5.83*
CNC(=O)c1c(NC(=O)c2ccco2)sc2c1CCC(C(C)(C)C)C2 (configuration not stated)	0.51
Nc1cccc2c(S(=O)(=O)N3CCOCC3)cccc12	-2.61
CC(CC(=O)O)CC(=O)Nc1ccccn1 (configuration not stated)	0.15
C=C(C)CC1C(=O)N(C(=O)c2c(Cl)cccc2Cl)N=C1C (configuration not stated)	3.38*
O=C(CN1C(=O)CCC1=O)c1ccc(F)cc1	0.47
CCOc1ccc(-c2nn3c(COc4ccccc4)nnc3s2)cc1	1.99
O=C1c2cccc3cccc(c23)C(=O)N1CCCC(=O)N1CCc2ccccc21	1.32
CSc1nc(-c2cccs2)c(C#N)c(=O)n1C	-1.14
O=C(NNC1=NCCN1Cc1ccccc1)c1cccc(Cl)c1	0.14
O=C(Nc1ccc(OC(=O)N(c2ccccc2)c2ccccc2)cc1)N1CCOCC1	3.88*
COc1ccc(CN2CCN(Cc3ccco3)CC2)c(OC)c1	3.58*
CCCCOc1cc(C(F)(F)F)nc2ccc(C)cc12	0.1
COc1ccc(C2/C(=C(/O)c3ccc(C)cc3)C(=O)C(=O)N2CC(C)O)cc1OC (configuration not stated)	-0.96
c1ccc(-c2csc3ncnc(N4CCN(Cc5ccc6c(c5)OCO6)CC4)c23)cc1	4.65*
SMILES	Dicer inh
COc1cc(S(=O)(=O)Nc2cccnc2)ccc1F	0.84
CCCn1c(NCc2cc(C)ccc2O)nc2ccccc21	0.36
O=C(c1nn2c(c1Cl)NC(c1ccc(Cl)cc1)CC2C(F)(F)F)N1CCSCC1 (configuration not stated)	0.58
O=S(=O)(Nc1ccccc1)c1ccc(-c2ccc(S(=O)(=O)Nc3ccccc3)cc2)cc1	-0.35
O=C1C2=C(Nc3[nH]c(=O)[nH]c(=O)c3C2c2ccc(Cl)cc2)c2ccccc21 (configuration not stated)	-0.29
COc1ccc(Br)c(C(=O)NC(=S)Nc2c(C)cc(C)cc2C)c1	1.68
Cc1ccc(S(=O)(=O)Nc2ccc3oc(=O)sc3c2)c(C)c1	1.13
Cc1cccn2cc(-c3cccc(S(=O)(=O)N4CC(C)OC(C)C4)c3)nc12 (configuration not stated)	-0.05
Cc1c(C)c(C)c(S(=O)(=O)Nc2ccccc2N)c(C)c1C	13.1*
COCCn1c2c(c(=O)[nH]c1=O)C(c1cccc3ccccc13)C1=C(N2)c2ccccc2C1=O (configuration not stated)	0.43
CCCOC(=O)C1=C(C)NC2=C(C(=O)CC(C)(C)C2)C1c1ccc(OC(C)=O)cc1 (configuration not stated)	-0.43
C=CCSc1nc(C)c2cc(C)ccc2n1	-0.03
CCN(CC)c1ccc2c(c1)OC(N)=C(C#N)C2c1ccc(Cl)cc1 (configuration not stated)	-0.3
O=C(c1ccc(Cl)cc1)c1c(O)cc(-c2ccc(Cl)cc2)oc1=O	2.65
Cc1[nH]c2ccccc2c1C(=O)CSc1nnc(C2CCCCC2)n1C	1.39
CCOC(=O)c1cnc(NNC(=O)c2ccc(F)cc2)nc1C(F)(F)F	1.14
CC(C#N)(Nc1ccccc1)c1ccncc1 (configuration not stated)	3.38*
Cc1onc(-c2c(Cl)cccc2Cl)c1C(=O)ONC(=O)C(C)(C)C	0.7
Cc1cc(S(=O)(=O)Nc2ccc3c(c2)OCC2CCCN32)c(C)s1 (configuration not stated)	6.74
Nc1nonc1C(=O)NCCNC(=O)c1ccccc1Br	0.15
COc1ccc(-c2c(C#N)sc(C(=O)NC3(O)C(=O)c4ccccc4C3=O)c2-c2ccc(OC)cc2)cc1	-5.66
COC(=O)C1=C(C)NC2=C(C(=O)CC(C)(C)C2)C1c1ccc(C)cc1 (configuration not stated)	-0.27
Nc1ccc2nc(SCC(=O)N3CCCCC3)sc2c1	-3.69
COC(=O)c1ccc(Br)cc1	0.38
c1ccc2nc(N3CCOCC3)c(N3CCOCC3)nc2c1	-0.17
